Source: PubChem
GDH-TPI inh: GDH-TPI coupling enzyme inhibitors, primary screen, artefact control for M. tuberculosis FBA inhibitor project, biochemical, absorbance, full deck. GDH-TPI coupled enzyme counterscreen, NADH absorbance. inhibition, % at 4.8 µM. actives 1.2% (n = 360,000). AID 588335, 2011; in the data active = inhibition above about 30%;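 note: 0% = DMSO wells and 100% = wells lacking the enzyme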
Mtb betalactam: beta-lactam sensitization of Mtb H37Rv, H37Rv. M. tuberculosis H37Rv growth with meropenem, percent inhibition. inhibition, % at 25 µM. actives 0.27% (n = 330,000); call rule not given here;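 note: growth measured after seven days incubation then overnight dye step; 0% = bacteria only wells and 100% = bacteria with antibiotic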
Rv3671c protease: Rv3671c serine protease inhibitors, primary screen, biochemical, fluorescence polarization, M. tuberculosis H37Rv | P9WHR9 | inhibition, % at 5.96 µM | actives 0.048% (n = 320,000) | AID 2606, 2010; in the data active = inhibition above about 38%;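 note: extracellular domain of Rv3671c used as enzyme; 0% = enzyme with DMSO and 100% = no enzyme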
Mtb UGM inh: M. tuberculosis UGM enzyme inhibitors, primary screen, biochemical, fluorescence polarization, single point. inhibition, % at 10 µM. purified UGM, fluorescence polarization probe displacement. actives 0.06% (n = 320,000). AID 504406, 2011; in the data active = inhibition above about 10%, passing the limit was not always enough
FBA Mtb inh: Mtb FBA enzyme inhibitors, primary screen, biochemical, fluorescence, strain H37Rv | purified M. tuberculosis FBA, fluorescence read-out | Fructose-bisphosphate aldolase (Mycobacterium tuberculosis (strain ATCC 25618 / H37Rv)), … | inhibition, % at 1 µM | actives 2.3% (n = 360,000) | AID 588726, 2011; in the data active = inhibition above about 27%;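 note: 0% = vehicle and 100% = reference inhibitor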
RecA intein inh: Mtb RecA intein splicing inhibitors, primary screen, biochemical, fluorescence, HTS; cell-free RecA intein splicing; inhibition, % (test concentration not listed); actives 0.75% (n = 290,000); in the data active = inhibition above about 30%;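 note: 0% = vehicle wells and 100% = reference inhibitor control wells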
Target sequence (P9WHJ3 whole entry, looked up): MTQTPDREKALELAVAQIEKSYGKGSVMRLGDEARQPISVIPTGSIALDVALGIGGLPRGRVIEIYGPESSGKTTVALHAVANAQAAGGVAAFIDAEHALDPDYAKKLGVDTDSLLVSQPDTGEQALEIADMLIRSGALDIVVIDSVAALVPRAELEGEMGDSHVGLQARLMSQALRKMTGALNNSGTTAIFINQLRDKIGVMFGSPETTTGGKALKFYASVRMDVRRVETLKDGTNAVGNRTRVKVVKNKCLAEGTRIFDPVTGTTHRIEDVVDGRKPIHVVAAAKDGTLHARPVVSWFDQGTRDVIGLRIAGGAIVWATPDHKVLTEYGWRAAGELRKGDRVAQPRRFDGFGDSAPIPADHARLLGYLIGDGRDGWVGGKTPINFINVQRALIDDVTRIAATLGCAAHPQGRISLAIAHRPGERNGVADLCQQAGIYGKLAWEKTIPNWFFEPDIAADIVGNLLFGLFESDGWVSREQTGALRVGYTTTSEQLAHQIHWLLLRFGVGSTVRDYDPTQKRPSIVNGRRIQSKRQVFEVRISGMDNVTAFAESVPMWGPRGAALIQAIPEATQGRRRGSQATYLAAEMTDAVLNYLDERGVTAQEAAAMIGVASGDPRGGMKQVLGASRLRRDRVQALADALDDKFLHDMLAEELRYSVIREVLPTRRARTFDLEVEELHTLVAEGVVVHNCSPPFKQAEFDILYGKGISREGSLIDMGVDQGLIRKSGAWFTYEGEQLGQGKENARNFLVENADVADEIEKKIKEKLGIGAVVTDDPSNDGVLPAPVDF
The depositor's hits bear a star; i = inactive; nt = no result shown; + = active, no number. Most compounds without a hit are left out; they make up all but 4% or so of the library.

SMILES | GDH-TPI inh | Mtb betalactam | Rv3671c protease | Mtb UGM inh | FBA Mtb inh | RecA intein inh
N#C/C(=C\c1c(N2CCOCC2)nc2ccccn2c1=O)C(=O)NC1CCS(=O)(=O)C1 (stereo not drawn) | 12.6 | -3.4 | -8.2 | -0.3 | + | i
CCc1cc(C(=O)O)c(NC(=O)/C=C/c2ccc(OC)c(OC)c2)s1 | 17.9 | 81.3 | 7.5 | 5.5 | -4.4 | -1.2
CCOC(=O)c1c(C)nc(C)c(C(=O)OCC)c1-c1ccccc1 | -10.1 | 13.6 | -2.0 | 0.5 | -3.7 | nt
Cc1nc(=S)c2ccccc2[nH]1 | 30.6* | 4.1 | 0.1 | 2.9 | -4.7 | 4.3
O=C(Nc1ccc(-c2nc3ccccc3[nH]2)cc1)c1ccco1 | 41.9* | -3.5 | -15.9 | -0.8 | -1.4 | 2.4
COc1ccc(/C=C/C=C2\NC(=S)NC2=O)cc1 | 5.0 | -0.3 | 0.5 | 0.8 | 3.8 | 0.2
CC1CCCC(NC(=O)COC(=O)c2ccc(Cl)nc2)C1C (stereo not drawn) | -3.5 | 2.5 | -2.2 | -1.7 | -2.0 | nt
Cc1cnc(CNC(=O)C2CCC(=O)N(CCc3cccc(F)c3)C2)[nH]1 (stereo not drawn) | 4.3 | 0.6 | 4.6 | 0.7 | -2.8 | 0.7
CC(N)=Nc1ccc([N+](=O)[O-])cc1 | 7.0 | 3.8 | -1.6 | 14.2* | -1.3 | 0.5
Cc1c(C(=O)N2CCCC2)sc(NC(=O)c2ccco2)c1C#N | 30.7* | -2.8 | 4.6 | -3.3 | -3.4 | 0.0
O=C(NN=Cc1ccc(N(CCCl)CCCl)cc1)c1cccnc1 | 37.9* | nt | nt | nt | -1.1 | nt
Cn1c(SCC(=O)c2ccc(O)cc2O)nnc1-c1ccccc1 | 34.2* | -1.9 | -0.6 | -1.9 | 0.0 | -4.6
Cc1ccc(S(=O)(=O)N2CCC(=O)CC2)cc1 | 1.4 | 10.1 | -11.3 | 4.7 | 0.1 | 1.0
CN(C)C(=O)COc1ccc2cc(-c3ccccc3)c(=O)oc2c1 | 52.6* | 2.1 | -1.1 | -1.0 | + | -5.0
Cc1c(O)ccc2cc(S(=O)(=O)c3ccccc3)c(=O)oc12 | 2.6 | -7.5 | -3.9 | 1.8 | + | i
O=c1/c(=C/c2ccccn2)sc2n1CN(c1ccccc1)CN=2 | 23.6 | 11.5 | 0.1 | -0.2 | -1.4 | -0.5
CCN(CC)Cc1c(O)ccc2c(-c3ccccc3)cc(=O)oc12 | 18.3 | 2.8 | 3.4 | 3.3 | 7.2 | -38.9
COc1ccccc1NC(=O)Cn1c(C)nc2c(sc(=S)n2Cc2ccco2)c1=O | 31.7* | 2.4 | -10.0 | -0.1 | 0.6 | 1.3
Cc1cccc(-n2c(N)c(C(=O)NCCN3CCOCC3)c3nc4ccccc4nc32)c1 | nt | -6.1 | -5.1 | 0.1 | nt | -316.4
COC(=O)Cc1cc(=O)[nH]c(Nc2nc3ccccc3o2)n1 | 36.9* | 73.3 | 1.5 | 3.8 | 9.4 | 13.5
N#Cc1c(C(F)(F)F)cc(=O)n2c1[nH]c1ccccc12 | 3.5 | -0.6 | nt | 1.2 | + | i
COc1ccc(/C=C/C(=O)Nc2ccccc2C(=O)O)cc1OC | 46.9* | 2.7 | -1.6 | 2.6 | 4.5 | 1.9
O=C(NNS(=O)(=O)c1ccc(F)cc1)c1ccccc1 | 10.4 | 2.6 | -2.1 | 0.2 | 146.7* | -0.7
Cc1cccc(C)c1NC(=O)CSc1nc(-c2ccco2)cc(C(F)(F)F)n1 | 33.3* | -7.2 | 2.4 | 2.8 | 1.8 | 0.6
Cc1cc(=O)oc2c(C)c(OCC(=O)NCC3CCC(C(=O)O)CC3)ccc12 (stereo not drawn) | 15.7 | -5.4 | -0.1 | 4.5 | 9.6 | 9.1
SMILES | GDH-TPI inh | Mtb betalactam | Rv3671c protease | Mtb UGM inh | FBA Mtb inh | RecA intein inh
COCCNC(=O)C1(C)CCCN(C(=O)c2ccccc2OC)C1 (stereo not drawn) | 11.6 | nt | nt | nt | 4.1 | nt
NS(=O)(=O)c1ccc(CNC(=O)c2cc(S(=O)(=O)N3CCOCC3)c(Cl)cc2Cl)cc1 | 8.8 | nt | nt | nt | 2.8 | nt
O=C(c1cccnc1)N(Cc1ccccc1)C(c1ccccc1)c1nc2ccccc2[nH]1 (stereo not drawn) | nt | nt | nt | nt | 0.2 | nt
O=C1c2c(O)cc(O)cc2O[C@H](c2ccc(O)c(O)c2)[C@H]1O | 22.7 | 1.5 | -2.7 | -2.8 | 0.4 | -8.0
OCCN1CCN(c2nc(NCc3ccco3)c3ccccc3n2)CC1 | 17.9 | -3.8 | 5.1 | 3.3 | 7.1 | 6.8
O=C1/C(=C/Nc2cccc([N+](=O)[O-])c2)CCc2ccccc21 | 19.8 | -12.3 | -5.2 | 1.5 | -1.5 | 59.6*
Nc1ccc2nc(CCCCCCCCc3nc4ccc(N)cc4[nH]3)[nH]c2c1 | 2.9 | 4.1 | 9.5 | 1.0 | 6.0 | 5.1
COc1cc(C)ccc1S(=O)(=O)NC(=O)C1(C)CCN1C(=O)c1ccc(C2CCCCC2)cc1 (stereo not drawn) | 14.3 | nt | nt | nt | 2.4 | nt
O=[N+]([O-])c1cc(/C=N/NC(=S)Nc2ccccc2Cl)ccc1Cl | 32.9* | -4.0 | -15.5 | 1.8 | -0.5 | 2.2
N#Cc1nc(-c2cccs2)oc1N1CCOCC1 | 27.8 | 0.0 | -0.9 | -1.6 | + | -2.4
Cc1cncc(NCc2cccc(Cl)c2)n1 | 4.0 | nt | nt | nt | 118.0* | nt
COc1cccc(-c2cnc(C(O)c3ccc(Cl)cc3C)[nH]2)c1 (stereo not drawn) | 3.6 | nt | nt | nt | 1.8 | nt
CC(Oc1ccccc1)c1ccnc2nc(/N=C/N(C)C)nn12 (stereo not drawn) | 9.6 | -5.2 | 4.5 | 5.8 | 18.4 | nt
CCOC(=O)c1c(NC(=O)c2ccc(N3C(=O)[C@@H]4[C@H](C3=O)[C@H]3C=C[C@@H]4C3)cc2)sc2c1CC(C)CC2 (stereo partly drawn) | 1.2 | 6.8 | 11.6 | 0.1 | 137.5* | -6.1
O=C(NCCC(=O)N1CCN(S(=O)(=O)c2ccccc2Cl)CC1)Nc1ccccc1 | -7.0 | -3.2 | -0.6 | 3.2 | -0.6 | nt
COc1cc(OC)cc(-c2c(C#Cc3ccsc3)c3cc(-c4ccc(OC)nc4)ccc3n2C)c1 | 44.2* | 93.6 | -25.9 | 1.4 | 18.4 | nt
ClN=C1C=CC=CC1=NCl | nt | nt | nt | nt | 0.8 | nt
CN(C)/C=C/C(=O)c1ccc(Oc2ncccn2)cc1 | 24.4 | -7.0 | -7.1 | 2.1 | 1.1 | -1.2
COc1cc(S(=O)(=O)NCC(c2ccco2)N2CCCCC2)ccc1NC(C)=O (stereo not drawn) | 0.4 | -3.9 | -5.2 | 0.2 | 0.6 | nt
N#Cc1c(-c2ccccc2Cl)c2c([nH]c1=O)-c1ccccc1OC2 | 26.9 | -13.4 | -1.9 | 0.2 | + | -286.6
COc1cccc(/C=N/NC(=S)Nc2cccc(S(=O)(=O)N(C)C)c2)c1 | 16.9 | -7.7 | -17.3 | 0.8 | 1.1 | -4.9
CCCOc1ccc(C(=O)Nc2ccc(S(=O)(=O)N3C[C@@H]4C[C@@H](C3)c3cccc(=O)n3C4)cc2)cc1 | 3.5 | 25.9 | -12.5 | -0.5 | -0.8 | nt
COCCn1c(=N)c(S(=O)(=O)c2ccc(Br)cc2)cc2c(=O)n3ccccc3nc21 | 3.1 | 0.9 | 13.2 | -4.3 | 4.5 | -17.2
C=CCN=C1S/C(=C\N(C)C)C(=O)N1S(=O)(=O)c1ccc(C)cc1 | 36.1* | -0.7 | 1.6 | 1.3 | -3.5 | nt
CN(CCCn1ccc(NC(=O)OCc2ccccc2)nc1=O)CCc1ccccn1 | 7.1 | nt | nt | nt | -1.4 | nt
Oc1ccc(/C=N/NC(=S)Nc2cccnc2)cc1O | 33.7* | 4.0 | 0.0 | 0.2 | -3.9 | -7.3
CN(Cc1c(C(=O)N/N=C/c2c(F)cccc2Cl)nnn1-c1nonc1N)C1CCCCC1 | -10.6 | nt | nt | nt | 3.6 | nt
